# Reference: the antibiotic and cytotoxicity screens of Wong et al. (2023)
# The campaign covered roughly 39,000 compounds. About 3,300 (8.5%) were called active. Shown is part of a subset that was picked to be rich in actives.
# System: HepG2
# Test: cytotoxicity call (relative viability < 0.9)
# Details: 10 µM
row,SMILES,cytotoxicity call
1,O=C(C[C@H]1CC[C@@H]2NC[C@@H](O)COC[C@H]2O1)NCCN1CCCCC1,inactive
2,CC(C)NC(=O)Nc1ccc2c(c1)C(=O)N([C@@H](C)CO)C[C@@H](C)[C@H](CN(C)S(=O)(=O)c1ccccc1)O2,inactive
3,Cc1ccc(S(=O)(=O)N(C)C[C@H]2Oc3ccc(NC(=O)CCCN(C)C)cc3C(=O)N([C@@H](C)CO)C[C@H]2C)cc1,inactive
4,OCc1cccc(CO)c1F,inactive
5,O=C(C[C@@H]1C[C@@H]2c3cc(NC(=O)Nc4ccccc4F)ccc3O[C@@H]2[C@@H](CO)O1)NCc1ccc(Oc2ccccc2)cc1,active
6,C[C@@H]1CCCCO[C@@H](CN(C)C(=O)Nc2cccc3ccccc23)[C@@H](C)CN([C@H](C)CO)C(=O)c2cc(NC(=O)Nc3ccccc3)ccc2O1,inactive
7,Cc1nc2[nH]c(C)c(CCC(=O)O)c(=O)n2n1,inactive
8,CC(C)OC[C@H]1Cn2c(nc3c2c(=O)n(C)c(=O)n3C)O1,inactive
9,Cc1noc(C)c1NC(=O)N(C)C[C@@H]1OCCCC[C@@H](C)Oc2ccc(NC(=O)C3CCCCC3)cc2C(=O)N([C@@H](C)CO)C[C@H]1C,inactive
10,Cc1noc(C)c1S(=O)(=O)Nc1ccc2c(c1)C(=O)N([C@H](C)CO)C[C@H](C)[C@@H](CN(C)Cc1ccc(C(=O)Nc3ccccc3N)cc1)OCCCC[C@@H](C)O2,active
11,Cc1ccc(S(=O)(=O)Nc2ccc3c(c2)C(=O)N([C@@H](C)CO)C[C@@H](C)[C@@H](CN(C)C(=O)Nc2ccccc2)OCCCC[C@@H](C)O3)cc1,inactive
12,C[C@@H]1CCCCO[C@@H](CN(C)Cc2ccc(Cl)c(Cl)c2)[C@H](C)CN([C@@H](C)CO)C(=O)c2cc(NS(=O)(=O)c3ccc(F)cc3)ccc2O1,active
13,COCCNC(=O)c1ccc(N2C[C@H]3C[C@@H](C2)c2cccc(=O)n2C3)c(NC(=O)c2ccc(OC)cc2)c1,inactive
14,Clc1ccc(CSc2nc3ccccc3s2)cc1,inactive
15,Cc1noc(C)c1S(=O)(=O)N(C)C[C@@H]1OCCCC[C@@H](C)Oc2ccc(NS(C)(=O)=O)cc2C(=O)N([C@H](C)CO)C[C@H]1C,inactive
16,O=C1CN(S(=O)(=O)Cc2ccccc2)C[C@@H]2[C@@H](c3ccc(C#Cc4ccc(F)cc4)cc3)[C@@H](CO)N12,active
17,C[C@@H]1CN([C@H](C)CO)C(=O)c2cc(C#CC3(O)CCCC3)cnc2O[C@H]1CN(C)S(=O)(=O)c1ccccc1,inactive
18,C[C@H](CO)N1C[C@H](C)[C@H](CN(C)Cc2ccc(C(F)(F)F)cc2)Oc2ccc(NC(=O)Nc3ccc(C(F)(F)F)cc3)cc2C1=O,active
19,C[C@@H]1CN([C@H](C)CO)C(=O)Cc2cc(NC(=O)Cc3cn(C)c4ccccc34)ccc2O[C@@H]1CN(C)Cc1ccc(C(=O)Nc2ccccc2N)cc1,inactive
20,COc1ccc2[nH]cc(CCNC(C)=O)c2c1,inactive
21,C[C@H]1CN([C@@H](C)CO)C(=O)c2cc(NC(=O)Nc3cccc4ccccc34)ccc2O[C@@H]1CN(C)Cc1ccncc1,inactive
22,COc1ccc(NC(=O)Nc2ccc3c(c2)C(=O)N([C@@H](C)CO)C[C@@H](C)[C@H](CN(C)C(=O)Nc2cccc4ccccc24)O3)cc1,inactive
23,C[C@@H]1CN([C@H](C)CO)C(=O)c2cccc(NC(=O)Nc3ccc(C(F)(F)F)cc3)c2O[C@H]1CN(C)C(=O)NC1CCCCC1,active
24,C[C@@H]1CN([C@H](C)CO)C(=O)c2cccc(NC(=O)C3CCCCC3)c2O[C@@H]1CN(C)Cc1ccc(Oc2ccccc2)cc1,inactive
25,C[C@H](CO)N1C[C@H](C)[C@H](CN(C)CC2CCCCC2)Oc2ccc(NC(=O)Nc3ccc(F)cc3)cc2CC1=O,active

row,SMILES,cytotoxicity call
1,C[C@@H]1CN([C@@H](C)CO)S(=O)(=O)c2ccc(Br)cc2O[C@H]1CN(C)Cc1ccccc1F,inactive
2,Cn1nc(O)c(=O)[nH]c1=S,inactive
3,CCCN(C)C[C@H]1OCCCC[C@@H](C)Oc2ccc(NC(=O)Nc3ccc(C(F)(F)F)cc3)cc2C(=O)N([C@H](C)CO)C[C@H]1C,inactive
4,C[C@@H]1CCCCO[C@@H](CN(C)Cc2ccc3c(c2)OCO3)[C@@H](C)CN([C@H](C)CO)C(=O)c2cc(NC(=O)NC3CCCCC3)ccc2O1,inactive
5,C[C@H]1CN([C@@H](C)CO)C(=O)c2cc(NS(C)(=O)=O)ccc2O[C@H]1CN(C)C(=O)Nc1ccc(F)cc1,inactive
6,C[C@H](CO)N1C[C@H](C)[C@H](CN(C)C(=O)NC2CCCCC2)Oc2c(NC(=O)C3CC3)cccc2C1=O,inactive
7,C[C@@H]1CN([C@@H](C)CO)C(=O)c2cc(NC(=O)Nc3ccc4c(c3)OCO4)ccc2O[C@H]1CN(C)Cc1ccc(-c2ccccc2)cc1,active
8,O=C(C[C@@H]1C[C@@H]2c3cc(NC(=O)c4ccc5c(c4)OCO5)ccc3O[C@@H]2[C@H](CO)O1)NCc1cccnc1,inactive
9,O=C(C[C@H]1CC[C@H]2[C@@H](COC[C@@H](O)CN2C(=O)Nc2ccc(Cl)cc2)O1)NC1Cc2ccccc2C1,active
10,C[C@H]1CN([C@@H](C)CO)C(=O)CCCn2cc(nn2)CO[C@H]1CN(C)S(=O)(=O)c1ccccc1C#N,inactive
11,C[C@@H]1CN([C@@H](C)CO)C(=O)c2cc(NS(=O)(=O)c3ccccc3)ccc2O[C@@H](C)CCCCO[C@@H]1CN(C)Cc1ccc(C(F)(F)F)cc1,inactive
12,C[C@@H]1CN([C@@H](C)CO)C(=O)c2cccc(NS(=O)(=O)c3ccc(Cl)cc3)c2O[C@@H]1CN(C)Cc1ccc(Oc2ccccc2)cc1,inactive
13,CC(C)CC#Cc1ccc2c(c1)O[C@@H](CN(C)S(=O)(=O)c1cccc(F)c1)[C@H](C)CN([C@@H](C)CO)S2(=O)=O,inactive
14,C[C@H](CO)N1C[C@H](C)[C@@H](CN(C)Cc2ccc(Cl)c(Cl)c2)OCCCC[C@H](C)Oc2ccc(NC(=O)C3CCCCC3)cc2C1=O,inactive
15,C[C@@H]1CN([C@@H](C)CO)C(=O)c2cc(NC(=O)Nc3ccc4c(c3)OCO4)ccc2O[C@@H](C)CCCCO[C@H]1CN(C)Cc1ccc(C(F)(F)F)cc1,inactive
16,C[C@H]1CCCCO[C@H](CN(C)S(=O)(=O)c2ccccc2)[C@@H](C)CN([C@@H](C)CO)C(=O)c2cc(NC(=O)C3CCCCC3)ccc2O1,inactive
17,O=C(Nc1cccc2cccnc12)[C@@H]1[C@H](c2cc(Cl)cc(Br)c2)CC(=O)N1C(=O)OCc1ccccc1,active
18,C[C@@H]1CN([C@@H](C)CO)C(=O)c2cccc(NS(=O)(=O)c3ccc(F)cc3)c2O[C@H]1CN(C)Cc1ccc(Cl)c(Cl)c1,inactive
19,Cc1noc(C)c1NC(=O)Nc1ccc2c(c1)CC(=O)N([C@H](C)CO)C[C@@H](C)[C@@H](CN(C)CC1CC1)O2,inactive
20,COc1ccc(cc1)CN1C[C@]2(CCN(CC2)C(=O)Nc2cccc(c2)F)c2c([nH]c3cc(ccc23)OC)[C@@H]1CO,inactive
21,O=C(O)CCc1n[nH]c(=S)[nH]c1=O,inactive
22,COc1ccc(S(=O)(=O)N(C)C[C@H]2Oc3ccc(NS(=O)(=O)c4cccs4)cc3C(=O)N([C@H](C)CO)C[C@H]2C)cc1,inactive
23,NC(=O)N1Cc2nccn2C[C@H](Cn2cncn2)C1,inactive
24,C[C@H]1CN([C@@H](C)CO)C(=O)c2cccc(NS(=O)(=O)c3cn(C)cn3)c2O[C@H]1CN(C)CC1CCCCC1,inactive
25,C[C@@H]1CN([C@H](C)CO)C(=O)Cc2cc(NC(=O)CCCCCC(=O)Nc3ccccc3N)ccc2O[C@H]1CN(C)S(=O)(=O)c1cn(C)cn1,inactive

row,SMILES,cytotoxicity call
1,C[C@H](CO)N1C[C@H](C)[C@H](CN(C)Cc2ccc(-c3ccccc3)cc2)Oc2ccc(NC(=O)Nc3ccc4c(c3)OCO4)cc2CC1=O,active
2,Cc1ccc(S[C@]2(C(=O)O)CC(=O)N(C3Cc4ccccc4C3)[C@@H]2c2ccc(CO)cc2I)cc1,inactive
3,COCC(=O)N(C)C[C@@H]1Oc2cc(C#C[C@H](C)O)ccc2S(=O)(=O)N([C@H](C)CO)C[C@@H]1C,inactive
4,C[C@H]1[C@@H](O)[C@@H](C)\C=C/C=C\C=C/C=C\C=C/C=C\C=C/[C@@H](O[C@H]2O[C@H](C)[C@@H](O)[C@H](N)[C@@H]2O)C[C@H]2O[C@](O)(C[C@@H](O)C[C@@H](O)[C@@H](O)CC[C@@H](O)C[C@@H](O)CC(=O)O[C@H]1C)C[C@@H](O)[C@@H]2C(=O)O,inactive
5,C[C@@H]1CCCCO[C@@H](CN(C)Cc2ccc(Cl)c(Cl)c2)[C@H](C)CN([C@H](C)CO)C(=O)c2cc(NS(=O)(=O)c3ccc(F)cc3)ccc2O1,active
6,C[C@@H]1CCCCO[C@H](CN(C)C(=O)Nc2ccccc2)[C@H](C)CN([C@H](C)CO)C(=O)c2cc(NC(=O)NC3CCCCC3)ccc2O1,inactive
7,C[C@@H]1CN([C@H](C)CO)C(=O)c2cc(NC(=O)NC3CCCCC3)ccc2O[C@@H](C)CCCCO[C@H]1CN(C)Cc1ccc(C(F)(F)F)cc1,inactive
8,Cc1ccc(S(=O)(=O)N(C)C[C@@H]2Oc3c(NC(=O)Nc4ccc(C(F)(F)F)cc4)cccc3C(=O)N([C@H](C)CO)C[C@H]2C)cc1,inactive
9,C[C@@H]1CCCCO[C@@H](CN(C)C(=O)NC2CCCCC2)[C@H](C)CN([C@H](C)CO)C(=O)c2cc(NC(=O)Nc3ccc4c(c3)OCO4)ccc2O1,inactive
10,Cc1cc(=O)[n+]2cccc(O)c2[nH]1,inactive
11,CN1[C@@H]2c3ccc(-c4ccccc4)c(=O)n3C[C@H]1[C@H](CO)[C@H]2C(=O)NCCCN1CCOCC1,inactive
12,C[C@@H]1CN([C@@H](C)CO)C(=O)c2cc(NC(=O)Nc3ccc4c(c3)OCO4)ccc2O[C@@H](C)CCCCO[C@H]1CN(C)Cc1ccc(Cl)c(Cl)c1,inactive
13,C[C@@H]1CN([C@H](C)CO)C(=O)Cc2cc(NC(=O)Cc3cn(C)c4ccccc34)ccc2O[C@@H]1CN(C)Cc1ccc(Oc2ccccc2)cc1,active
14,CC(C)NC(=O)Nc1ccc2c(c1)C(=O)N([C@H](C)CO)C[C@H](C)[C@H](CN(C)Cc1ccc(C(F)(F)F)cc1)OCCCC[C@H](C)O2,inactive
15,O=C(C[C@H]1C=C[C@H](NC(=O)c2ccncc2)[C@H](CO)O1)NCc1ccncn1,inactive
16,COc1ccc(S(=O)(=O)Nc2ccc3c(c2)C(=O)N([C@@H](C)CO)C[C@@H](C)[C@H](CN(C)CC2CCCCC2)OCCCC[C@H](C)O3)cc1,inactive
17,C[C@@H]1CN([C@@H](C)CO)C(=O)c2cc(NC(=O)Nc3ccc(C(F)(F)F)cc3)ccc2O[C@@H](C)CCCCO[C@H]1CN(C)C(=O)Nc1cccc2ccccc12,inactive
18,C[C@@H]1CN([C@H](C)CO)C(=O)c2cc(NC(=O)C3CCCCC3)ccc2O[C@@H](C)CCCCO[C@H]1CN(C)Cc1ccncc1,inactive
19,O=C(C[C@H]1CC[C@H]2[C@@H](COC[C@H](O)CN2Cc2cc(F)ccc2F)O1)N[C@@H]1CCN(Cc2ccccc2)C1,inactive
20,O=C([C@H]1CCCCN1)N1CCCC1,inactive
21,C[C@@H]1CN([C@@H](C)CO)C(=O)Cc2cc(NC(=O)C3CC3)ccc2O[C@H]1CN(C)C(=O)Nc1ccccc1,inactive
22,O=C(CN1CCOCC1)N/N=C/c1ccc([N+](=O)[O-])o1,inactive
23,C#CCN([C@H](/C=C/C1CC1)[C@@H](O)CCn1cc(-c2ccc(C(=O)NO)s2)nn1)[C@@H](Cc1ccccc1)C(=O)OC,inactive
24,O=C(COP(=O)(O)O)[C@H](O)[C@@H](O)COP(=O)(O)O,inactive
